Our source for the activity (max response) and Potency values is PubChem BioAssay (NCATS).

Molecules are shown by their SMILES. Inconclusive results are not listed. Entries that show only a call come without a potency. Values without a mark were called inactive. Active and inactive are the calls of the source. Calls come from the whole dose curve; as a rule, active = well fitted cell-killing curve with a large enough effect; inconclusive = small, poorly fitted or top-dose-only effect; inactive = flat fitted curve, though single readings scatter.

The nature of one assay: Cellular viability qHTS for adrenocortical cancer (ACC) cell line SW-13 (AID 1963989).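 Note: cells grown in serum-free medium with ITS supplement; nearly all actives have a fitted effect of over 65% in size.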 The note with it: SW-13 ACC cells viability, CellTiter-Glo, 48 h; activity (max response): hits give low values. A digest of the protocol: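 IC50 and maximal-response values come from four-parameter logistic fits of titration data. SW-13 cells in serum-free medium received compounds (up to 46 uM final) for 48 h before CellTiter-Glo luminescence.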
In general terms: In qHTS, concentration-response curves come from the screen itself.
Turning to `COP(=O)(OC)OC=C(Cl)Cl`, the activity (max response) is 13.5%.
The same measure, in the same setting: the result for `CC1Sc2c(C(=O)O)c(=O)c3cc(F)c(N4CCNCC4)cc3n21` (stereo not given) reads 7.63%.
Same read-out and setting: the result for `ClCc1cccc(Cl)c1` reads 11%; that for `NC(=O)c1cc([N+](=O)[O-])cc([N+](=O)[O-])c1`, -5.23%; that for `CN1CC[C@]23c4c5ccc(O)c4O[C@H]2[C@@H](O)CC[C@H]3[C@H]1C5`, -1.35%.
Same read-out and setting: the result for `CN(C)C(=O)Oc1cc(OC(=O)N(C)C)cc(C(O)CNC(C)(C)C)c1` (stereo not given) reads -8.28%; that for `Fc1cc(Br)ccc1CBr`, 13.3%; that for `O=C1CN=C(c2ccccc2)c2cc([N+](=O)[O-])ccc2N1`, -7.73%.
In the case of `O=[N+]([O-])c1c(Cl)c(Cl)cc(Cl)c1Cl`, the activity (max response) was -0.162%.
Still for that read-out and setting: the result for `CC1=C(C(=O)O)N2C(=O)[C@@H](N)[C@H]2SC1` reads 6.68%; that for `NC1=NC(=O)C(c2ccccc2)O1` (stereo not given), 8.75%; that for `C#C[C@]1(O)CC[C@H]2[C@@H]3CCC4=CC(=O)CCC4=C3C=C[C@@]21CC`, 13.9%.
Same read-out and setting: the result for `NC(=O)[C@@H](CC1CC1)[C@@H](CCC(F)(F)F)C(=O)N[C@H]1N=C(c2ccccc2)c2cccc(F)c2NC1=O` reads -14.1%; that for `O=c1n(Cl)c(=O)n(Cl)c(=O)n1Cl`, 8.14%.

The next assay is described as follows: Cellular viability qHTS for adrenocortical cancer (ACC) cell line NCI-H295R (AID 1963990). Note: nearly all actives have a fitted effect of over 60% in size. Note: potency is the fitted concentration of half-maximal effect. Particulars: CellTiter-Glo ATP luminescence, 48 h; series mostly up to 46.1 µM. A digest of the protocol: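 Adrenocortical carcinoma cells, suspended at 300 000 cells/mL in serum-free DMEM plus ITS, rested overnight before pin transfer of compound. After two days' incubation, ATP-dependent luminescence was recorded and curve-fitted.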
As to `COP(=O)(OC)OC=C(Cl)Cl`, the Potency result is “inactive”.
Still for that read-out and setting: under `CC1Sc2c(C(=O)O)c(=O)c3cc(F)c(N4CCNCC4)cc3n21` (stereo not given) stands “inactive”; under `ClCc1cccc(Cl)c1`, “inactive”; under `NC(=O)c1cc([N+](=O)[O-])cc([N+](=O)[O-])c1`, 3.66 µM (active).
The same measure, in the same setting: the result for `CN1CC[C@]23c4c5ccc(O)c4O[C@H]2[C@@H](O)CC[C@H]3[C@H]1C5` reads “inactive”; that for `CN(C)C(=O)Oc1cc(OC(=O)N(C)C)cc(C(O)CNC(C)(C)C)c1` (stereo not given), “inactive”; that for `Fc1cc(Br)ccc1CBr`, “inactive”.
Regarding `O=C1CN=C(c2ccccc2)c2cc([N+](=O)[O-])ccc2N1`, the Potency result was “inactive”.
Still for that read-out and setting: the result for `COC1CC(=C(c2cccs2)c2cccs2)C[N+](C)(C)C1` (stereo not given) reads “inactive”; that for `NC1=NC(=O)C(c2ccccc2)O1` (stereo not given), “inactive”.
Same read-out and setting: under `C#C[C@]1(O)CC[C@H]2[C@@H]3CCC4=CC(=O)CCC4=C3C=C[C@@]21CC` stands “inactive”; under `O=S(=O)(c1ccc(Cl)cc1)c1ccc(Cl)cc1`, “inactive”; under `CCN[C@@H](C)Cc1cccc(C(F)(F)F)c1`, “inactive”.
The same measure, in the same setting: under `NC(=O)[C@@H](CC1CC1)[C@@H](CCC(F)(F)F)C(=O)N[C@H]1N=C(c2ccccc2)c2cccc(F)c2NC1=O` stands “inactive”; under `CC(C)(C)NCC(O)c1cc(Cl)c(N)c(Cl)c1` (stereo not given), “inactive”; under `O=c1n(Cl)c(=O)n(Cl)c(=O)n1Cl`, “inactive”.
